Some test systems named below: HCT-15 colon; HT29 colon; SNB-75 CNS; SNB-19 CNS; U251 CNS; PC-3 prostate; SK-MEL-5 melanoma; UACC-62 melanoma; LOX IMVI melanoma; SK-MEL-28 melanoma; EKVX NSCLC; SN12C renal; UO-31 renal; TK-10 renal; ACHN renal; CAKI-1 renal; A498 renal; CCRF-CEM leukemia; MOLT-4 leukemia.
Common to all, as to test: NCI-60 one-dose screen, 48 h (100 = growth as untreated, 0 = no growth, -100 = all killed)
Holding throughout (conditions): 10 µM unless noted

Each structure is given as a SMILES string. About 83,000 compounds went through this panel and 20% of them were active in at least one assay; those are over-represented in the sample as a whole.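 Method: cells in 96-well plates; compound added at one concentration; 48 h incubation; percent growth measured; values under 10 scored active.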 Values without a mark were called inactive. Activity calls are given as the source filed them.

Turning to `C=CCCCOC1[C@H](OCc2ccccc2)C(OCc2ccccc2)C(OC)O[C@@H]1CNC(=O)c1cccc(I)c1` (stereo partly drawn), the growth in the assay with HCT-15 colon was 24.9%; with HT29 colon it was 33.1%; in the assay on SNB-75 CNS it was 54.4%; in the assay with SNB-19 CNS it was 49.9%; with U251 CNS it was 25.4%; in the assay with PC-3 prostate, 25%. The growth is -6.8% (active) in the assay with SK-MEL-5 melanoma; 30.9% with UACC-62 melanoma; 11.4% with LOX IMVI melanoma; 70.5% in the assay on SK-MEL-28 melanoma; 36.3% in the assay with EKVX NSCLC; 38.7% with SN12C renal. Further, the growth in the assay on UO-31 renal was 35.4%; in the assay with TK-10 renal, 64.5%; in the assay with ACHN renal, 32.9%; in the assay with CAKI-1 renal, 38.3%; in the assay with A498 renal, 71.2%; with CCRF-CEM leukemia, 13.8%. In addition, the growth with MOLT-4 leukemia is 20.4%.

`CS(=O)(=O)N1CCN(Cc2cc3nc(-c4cccc5[nH]ncc45)nc(N4CCOCC4)c3s2)CC1`: the growth in the assay on HCT-15 colon is 19.3%; in the assay with HT29 colon, 11.4%; with SNB-75 CNS, -25.6% (active); in the assay with SNB-19 CNS, 34.9%; in the assay on U251 CNS it was 34%; in the assay on PC-3 prostate it was 18.2%. Also, the growth in the assay on SK-MEL-5 melanoma is 33.5%; in the assay with UACC-62 melanoma, -14.2% (active); in the assay on LOX IMVI melanoma it was 15.5%; in the assay on SK-MEL-28 melanoma, 10.6%; in the assay with EKVX NSCLC it was 19.9%; with SN12C renal, 17.2%. Besides, the growth is -14.7% (active) in the assay on UO-31 renal; 0.78% (active) in the assay on TK-10 renal; 6.84% (active) in the assay on ACHN renal; 7.35% (active) in the assay with CAKI-1 renal; -47.6% (active) in the assay with A498 renal; 36.3% with CCRF-CEM leukemia. For the same compound, the growth in the assay on MOLT-4 leukemia was 12.3%.

Regarding `CCOc1cc2ncc(C#N)c(Nc3ccc(F)c(Cl)c3)c2cc1NC(=O)/C=C/CN(C)C`, the growth in the assay with HCT-15 colon was -31.1% (active); in the assay with HT29 colon, -35.3% (active); with SNB-75 CNS, -98.5% (active); with SNB-19 CNS, -26.6% (active); with U251 CNS, -70.9% (active); in the assay on PC-3 prostate, -1.37% (active). Moreover, the growth in the assay on SK-MEL-5 melanoma is -94.5% (active); with UACC-62 melanoma, -46.7% (active); in the assay with LOX IMVI melanoma, -72.3% (active); in the assay on SK-MEL-28 melanoma, -75.4% (active); in the assay with EKVX NSCLC, -22% (active); with SN12C renal, -51.7% (active). In addition, the growth in the assay with UO-31 renal was -92.2% (active); with TK-10 renal it was -75.9% (active); in the assay on ACHN renal, -94.3% (active); in the assay with CAKI-1 renal, -59.6% (active); in the assay with A498 renal, -3.54% (active); with CCRF-CEM leukemia it was 0.208% (active). Also, the growth in the assay with MOLT-4 leukemia is -26% (active).

Take `CNc1ncc2cc(-c3cc(NC(=O)NCCC(C)(C)C)c(F)cc3C)c(C)nc2n1`: the growth was 19% in the assay with HCT-15 colon; 3.91% (active) in the assay with HT29 colon; -16.9% (active) with SNB-75 CNS; 23.6% with SNB-19 CNS; 16% in the assay with U251 CNS; 49.1% in the assay with PC-3 prostate. Moreover, the growth in the assay with SK-MEL-5 melanoma is 23.6%; in the assay with UACC-62 melanoma, -7.93% (active); in the assay with LOX IMVI melanoma, -34.1% (active); in the assay with SK-MEL-28 melanoma, -6.47% (active); with EKVX NSCLC, 29.4%; with SN12C renal it was 18.6%. Also, the growth in the assay on UO-31 renal is 3.87% (active); with TK-10 renal, -4.98% (active); in the assay on ACHN renal, 5.23% (active); in the assay on CAKI-1 renal it was 4.36% (active); in the assay with A498 renal, -35.4% (active); with CCRF-CEM leukemia, 63.1%. Further, the growth with MOLT-4 leukemia was 20.6%.

For the compound `Nc1nc(N)c2nc(-c3cccc(O)c3)c(-c3cccc(O)c3)nc2n1`, the growth in the assay on HCT-15 colon was 92%; in the assay on HT29 colon, 68%; with SNB-75 CNS, 39.9%; in the assay on SNB-19 CNS it was 70.8%; in the assay with U251 CNS, 71.6%; in the assay with PC-3 prostate, 76.6%. Also, the growth with SK-MEL-5 melanoma was 89.1%; in the assay with UACC-62 melanoma, 83%; in the assay with LOX IMVI melanoma, 89.6%; in the assay on SK-MEL-28 melanoma it was 85.2%; in the assay on EKVX NSCLC, 82.2%; in the assay on SN12C renal, 51.4%. Besides, the growth is 65.9% in the assay with UO-31 renal; 80.9% with TK-10 renal; 69.3% in the assay on ACHN renal; 67.7% in the assay on CAKI-1 renal; 74.9% in the assay with A498 renal; 66.3% with CCRF-CEM leukemia. For the same compound, in the assay on MOLT-4 leukemia, the growth was 90.6%.

Regarding `Cc1cc(C)n(CC(=O)Nc2ccc(-c3nc4ccccc4s3)cc2)n1`, the growth with HCT-15 colon was 105%; in the assay with HT29 colon, 108%; in the assay on SNB-75 CNS it was 101%; in the assay on SNB-19 CNS, 99.8%; in the assay with U251 CNS, 89.7%; in the assay on PC-3 prostate, 86.8%. In addition, the growth was 96.4% with SK-MEL-5 melanoma; 95.3% with UACC-62 melanoma; 97.7% in the assay on LOX IMVI melanoma; 109% in the assay with SK-MEL-28 melanoma; 108% with EKVX NSCLC; 102% in the assay with SN12C renal. Also, the growth in the assay on UO-31 renal is 83.8%; in the assay with TK-10 renal it was 106%; in the assay on ACHN renal, 114%; in the assay with CAKI-1 renal it was 102%; in the assay on A498 renal it was 94.6%; in the assay with CCRF-CEM leukemia it was 98.5%. Further, in the assay with MOLT-4 leukemia, the growth was 84%.

With `CC(C)(C)OC(=O)N1CCC(O)[C@@H](O[Si](c2ccccc2)(c2ccccc2)C(C)(C)C)[C@H]1/C=C/c1ccccc1` (stereo partly drawn), the growth in the assay on HCT-15 colon is 41.1%; in the assay on HT29 colon it was 37.9%; in the assay on SNB-75 CNS, 46.8%; in the assay on SNB-19 CNS, 58.5%; in the assay on U251 CNS, 44.4%; with PC-3 prostate it was 14%. The growth is 30.2% in the assay with SK-MEL-5 melanoma; 57.1% in the assay with UACC-62 melanoma; 61.4% with LOX IMVI melanoma; 65.1% in the assay on SK-MEL-28 melanoma; 40.7% in the assay on EKVX NSCLC; 73% in the assay with SN12C renal. The growth in the assay with UO-31 renal was 39.1%; in the assay with TK-10 renal, 66.1%; in the assay with ACHN renal, 41.1%; with CAKI-1 renal, 45.3%; with A498 renal it was 68.2%; in the assay on CCRF-CEM leukemia it was 46.4%. In the assay with MOLT-4 leukemia, the growth was 28%.

Source of the values: PubChem BioAssay (NCI).
